Source: PubChem BioAssay AID1159580 (chemical genetic matrix, 2015)
In all, about 5,500 compounds went through this assay and about 2,000 (36%) were called active. About 18% were inconclusive and are not listed. No stated cut-off is given here; in the data, active means normalized growth mostly below about 0.91 (no sharp cut-off); inconclusive means no clear call, values can overlap the other calls; inactive means mostly above about 0.92. Some of the results follow.

Experiment: chemical genetic growth profiling, strain panel (AID 1159580);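 further: tested at 20 µM; growth read once vehicle control cultures reached saturation at 30 °C; 1 = growth at the plate median or of vehicle wells; lower values mean less growth of the strain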
Conditions: S. cerevisiae deletion strains, growth OD

Measured: normalized growth

CC1=C(/C=C/C(C)=C/C=C/C(C)=C/C=C/C=C(C)/C=C/C=C(C)/C=C/C2=C(C)C(=O)CCC2(C)C)C(C)(C)CCC1=O
inactive: locus YAL021C, strain ccr4, hits give low values 1.02 | locus YAL026C, strain drs2, hits give low values 0.964 | locus YAL030W, strain snc1, hits give low values 0.981 | locus YBL061C, strain skt5, hits give low values 0.981 | locus YBR009C, strain hhf1, hits give low values 0.941 | locus YBR023C, strain chs3, hits give low values 0.987 | locus YBR171W, strain sec66, hits give low values 0.975 | locus YBR231C, strain swc5, hits give low values 0.982 | locus YBR279W, strain paf1, hits give low values 0.989 | locus YCL011C, strain gbp2, hits give low values 0.96 | locus YCL016C, strain dcc1, hits give low values 1 | locus YCL061C, strain MRC1, hits give low values 1.01 | locus YCL069W, strain vba3, hits give low values 0.975 | locus YCR088W, strain abp1, hits give low values 0.994 | locus YDL005C, strain med2, hits give low values 0.981 | locus YDL040C, strain nat1, hits give low values 0.978 | locus YDR001C, strain nth1, hits give low values 0.986 | locus YDR069C, strain doa4, hits give low values 0.996 | locus YDR137W, strain rgp1, hits give low values 1.03 | locus YDR159W, strain sac3, hits give low values 0.961 | locus YDR195W, strain ref2 0.944 | locus YDR297W, strain sur2, hits give low values 0.995 | locus YDR334W, strain swr1, hits give low values 0.982 | locus YDR335W, strain msn5, hits give low values 0.992 | locus YDR392W, strain spt3, hits give low values 0.92 | locus YEL003W, strain gim4, hits give low values 0.979 | locus YEL037C, strain rad23, hits give low values 0.971 | locus YEL061C, strain CIN8 (second series), hits give low values 0.979 | locus YER015W, strain faa2, hits give low values 0.984 | locus YER016W, strain bim1, hits give low values 1.01 | locus YER111C, strain swi4, hits give low values 0.963 | locus YER155C, strain BEM2 (second series), hits give low values 0.973 | locus YFR010W, strain ubp6, hits give low values 0.971 | locus YGL167C, strain pmr1, hits give low values 0.978 | locus YGL173C, strain kem1, hits give low values 0.99 | locus YGL227W, strain vid30, hits give low values 0.971 | locus YGL240W, strain doc1, hits give low values 1.01 | locus YGL253W, strain hxk2, hits give low values 0.963 | locus YHR013C, strain ard1, hits give low values 0.958 | locus YHR027C, strain rpn1, hits give low values 0.997 | locus YHR142W, strain chs7, hits give low values 1.01 | locus YJL092W, strain hpr5, hits give low values 0.999 | locus YJL095W, strain BCK1 (second series), hits give low values 1 | locus YJL115W, strain asf1, hits give low values 0.98 | locus YJL129C, strain trk1, hits give low values 0.989 | locus YJL154C, strain vps35, hits give low values 0.975 | locus YJL164C, strain tpk1, hits give low values 1.02 | locus YJL166W, strain qcr8, hits give low values 1 | locus YJL187C, strain SWE1, hits give low values 0.985 | locus YKL160W, strain elf1, hits give low values 1.07 | locus YKR026C, strain gcn3, hits give low values 0.977 | locus YKR091W, strain srl3, hits give low values 0.985 | locus YLL001W, strain dnm1, hits give low values 0.997 | locus YLL026W, hits give low values 0.987 | locus YLL041C, strain sdh2, hits give low values 0.998 | locus YLR027C, strain aat2, hits give low values 1.01 | locus YLR221C, strain rsa3, hits give low values 1.01 | locus YLR258W, strain gsy2, hits give low values 0.982 | locus YLR262C, strain YPT6 (second series), hits give low values 1.05 | locus YLR320W, strain mms22, hits give low values 0.99 | locus YLR342W, strain FKS1, hits give low values 0.983 | locus YLR357W, strain rsc2, hits give low values 0.966 | locus YLR370C, strain arc18, hits give low values 0.986 | locus YLR384C, strain iki3, hits give low values 0.998 | locus YML120C, strain ndi1, hits give low values 0.996 | locus YMR058W, strain fet3, hits give low values 0.965 | locus YMR125W, strain sto1, hits give low values 0.92 | locus YMR129W, hits give low values 0.975 | locus YMR205C, strain PFK2, hits give low values 0.937 | locus YMR231W, strain pep5, hits give low values 0.987 | locus YNL071W, strain lat1, hits give low values 0.99 | locus YNL209W, strain ssb2, hits give low values 0.991 | locus YNL248C, strain rpa49, hits give low values 1.03 | locus YNL322C, strain KRE1 (second series), hits give low values 0.989 | locus YNR049C, strain mso1, hits give low values 0.965 | locus YOR001W, strain rrp6, hits give low values 1.03 | locus YOR070C, strain gyp1, hits give low values 1.02 | locus YOR080W, strain dia2, hits give low values 0.993 | locus YOR083W, strain WHI5, hits give low values 1.05 | locus YOR106W, strain vam3, hits give low values 0.986 | locus YOR265W, strain rbl2, hits give low values 1.01 | locus YOR270C, strain vph1, hits give low values 0.871 | locus YOR290C, strain snf2, hits give low values 0.934 | locus YPL051W, strain arl3, hits give low values 1.02 | locus YPL078C, strain atp4, hits give low values 0.997 | locus YPL106C, strain sse1, hits give low values 1.01 | locus YPL240C, strain hsp82, hits give low values 1
